Test system: WHIM30 (cells of a triple-negative basal-like breast cancer xenograft)
Assay: cell viability of combination (% of vehicle); higher = less cytotoxic
Settings: 1 µM; 72 h; partner dose: 10 nM
Method: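 PDX cells were treated for 72 h with each drug at 1 µM plus carfilzomib (10 nM; 100 nM for WHIM2). Luciferase viability is expressed as percent of vehicle.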

SMILES	cell viability of combination
COC1=C(OC)C(=O)C(CCCCCCCCCCO)=C(C)C1=O [Idebenone] + CC(C)C[C@H](NC(=O)[C@H](CCc1ccccc1)NC(=O)CN1CCOCC1)C(=O)N[C@@H](Cc1ccccc1)C(=O)N[C@@H](CC(C)C)C(=O)[C@@]1(C)CO1 [Carfilzomib]	17.5
CN(C)c1ccc(O)c2c1CC1CC3C(N(C)C)C(=O)C(C(N)=O)=C(O)C3(O)C(=O)C1=C2O.Cl (stereo not given) [Minocycline HCl] + CC(C)C[C@H](NC(=O)[C@H](CCc1ccccc1)NC(=O)CN1CCOCC1)C(=O)N[C@@H](Cc1ccccc1)C(=O)N[C@@H](CC(C)C)C(=O)[C@@]1(C)CO1 [Carfilzomib]	26.4
C1=C\COCc2cc(ccc2OCCN2CCCC2)Nc2nccc(n2)-c2cccc(c2)COC/1 [Pacritinib] + CC(C)C[C@H](NC(=O)[C@H](CCc1ccccc1)NC(=O)CN1CCOCC1)C(=O)N[C@@H](Cc1ccccc1)C(=O)N[C@@H](CC(C)C)C(=O)[C@@]1(C)CO1 [Carfilzomib]	11.5
O=C(NC1CCN(CCCCC2(C(=O)NCC(F)(F)F)c3ccccc3-c3ccccc32)CC1)c1ccccc1-c1ccc(C(F)(F)F)cc1 [Lomitapide] + CC(C)C[C@H](NC(=O)[C@H](CCc1ccccc1)NC(=O)CN1CCOCC1)C(=O)N[C@@H](Cc1ccccc1)C(=O)N[C@@H](CC(C)C)C(=O)[C@@]1(C)CO1 [Carfilzomib]	9.93
CN(C)CC=CC(=O)Nc1cc2c(Nc3ccc(F)c(Cl)c3)ncnc2cc1OC1CCOC1.O=C(O)C=CC(=O)O.O=C(O)C=CC(=O)O (stereo not given) [Afatinib dimaleate] + CC(C)C[C@H](NC(=O)[C@H](CCc1ccccc1)NC(=O)CN1CCOCC1)C(=O)N[C@@H](Cc1ccccc1)C(=O)N[C@@H](CC(C)C)C(=O)[C@@]1(C)CO1 [Carfilzomib]	12.9
Oc1c(Cl)cc(Cl)c2cccnc12 [Chloroxine] + CC(C)C[C@H](NC(=O)[C@H](CCc1ccccc1)NC(=O)CN1CCOCC1)C(=O)N[C@@H](Cc1ccccc1)C(=O)N[C@@H](CC(C)C)C(=O)[C@@]1(C)CO1 [Carfilzomib]	19
CC(NCCCc1cccc(C(F)(F)F)c1)c1cccc2ccccc12.Cl (stereo not given) [Cinacalcet HCl] + CC(C)C[C@H](NC(=O)[C@H](CCc1ccccc1)NC(=O)CN1CCOCC1)C(=O)N[C@@H](Cc1ccccc1)C(=O)N[C@@H](CC(C)C)C(=O)[C@@]1(C)CO1 [Carfilzomib]	18.6
Cn1cnc2c(F)c(Nc3ccc(Br)cc3F)c(C(=O)NOCCO)cc21 + CC(C)C[C@H](NC(=O)[C@H](CCc1ccccc1)NC(=O)CN1CCOCC1)C(=O)N[C@@H](Cc1ccccc1)C(=O)N[C@@H](CC(C)C)C(=O)[C@@]1(C)CO1 [Carfilzomib]	36.1
Cc1cc(-n2c(=O)[nH]c(=O)n(C)c2=O)ccc1Oc1ccc(SC(F)(F)F)cc1 [Toltrazuril] + CC(C)C[C@H](NC(=O)[C@H](CCc1ccccc1)NC(=O)CN1CCOCC1)C(=O)N[C@@H](Cc1ccccc1)C(=O)N[C@@H](CC(C)C)C(=O)[C@@]1(C)CO1 [Carfilzomib]	19.3
COC(=O)c1ccc2c(c1)NC(=O)C2=C(Nc1ccc(N(C)C(=O)CN2CCN(C)CC2)cc1)c1ccccc1 [Nintedanib (BIBF 1120)] + CC(C)C[C@H](NC(=O)[C@H](CCc1ccccc1)NC(=O)CN1CCOCC1)C(=O)N[C@@H](Cc1ccccc1)C(=O)N[C@@H](CC(C)C)C(=O)[C@@]1(C)CO1 [Carfilzomib]	24.9
Cl.OC(c1cc(C(F)(F)F)nc2c(C(F)(F)F)cccc12)C1CCCCN1 (stereo not given) [Mefloquine hydrochloride] + CC(C)C[C@H](NC(=O)[C@H](CCc1ccccc1)NC(=O)CN1CCOCC1)C(=O)N[C@@H](Cc1ccccc1)C(=O)N[C@@H](CC(C)C)C(=O)[C@@]1(C)CO1 [Carfilzomib]	20.3
CO[C@H]1C[C@@H]2CC[C@@H](C)[C@@](O)(O2)C(=O)C(=O)N2CCCC[C@H]2C(=O)O[C@H]([C@H](C)C[C@@H]2CC[C@@H](OC(=O)C(C)(CO)CO)[C@H](OC)C2)CC(=O)[C@H](C)/C=C(\C)[C@@H](O)[C@@H](OC)C(=O)[C@H](C)C[C@H](C)/C=C/C=C/C=C/1C [Temsirolimus] + CC(C)C[C@H](NC(=O)[C@H](CCc1ccccc1)NC(=O)CN1CCOCC1)C(=O)N[C@@H](Cc1ccccc1)C(=O)N[C@@H](CC(C)C)C(=O)[C@@]1(C)CO1 [Carfilzomib]	23.9
COc1ncc(-c2ccc3nccc(-c4ccnnc4)c3c2)cc1NS(=O)(=O)c1ccc(F)cc1F + CC(C)C[C@H](NC(=O)[C@H](CCc1ccccc1)NC(=O)CN1CCOCC1)C(=O)N[C@@H](Cc1ccccc1)C(=O)N[C@@H](CC(C)C)C(=O)[C@@]1(C)CO1 [Carfilzomib]	8.27
CCOC(=O)C1=C(COCCN)NC(C)=C(C(=O)OC)C1c1ccccc1Cl (stereo not given) [Amlodipine] + CC(C)C[C@H](NC(=O)[C@H](CCc1ccccc1)NC(=O)CN1CCOCC1)C(=O)N[C@@H](Cc1ccccc1)C(=O)N[C@@H](CC(C)C)C(=O)[C@@]1(C)CO1 [Carfilzomib]	15.8
Clc1ccc(COC(Cn2ccnc2)c2ccc(Cl)cc2Cl)c(Cl)c1.O=[N+]([O-])O (stereo not given) [Miconazole Nitrate] + CC(C)C[C@H](NC(=O)[C@H](CCc1ccccc1)NC(=O)CN1CCOCC1)C(=O)N[C@@H](Cc1ccccc1)C(=O)N[C@@H](CC(C)C)C(=O)[C@@]1(C)CO1 [Carfilzomib]	14
COC(=O)C12CCC(C)(C)CC1C1C(=O)C=C3C4(C)C=C(C#N)C(=O)C(C)(C)C4CCC3(C)C1(C)CC2 (stereo not given) [Bardoxolone methyl] + CC(C)C[C@H](NC(=O)[C@H](CCc1ccccc1)NC(=O)CN1CCOCC1)C(=O)N[C@@H](Cc1ccccc1)C(=O)N[C@@H](CC(C)C)C(=O)[C@@]1(C)CO1 [Carfilzomib]	14.3
CC(C)N=c1cc2n(-c3ccc(Cl)cc3)c3ccccc3nc-2cc1Nc1ccc(Cl)cc1 [Clofazimine] + CC(C)C[C@H](NC(=O)[C@H](CCc1ccccc1)NC(=O)CN1CCOCC1)C(=O)N[C@@H](Cc1ccccc1)C(=O)N[C@@H](CC(C)C)C(=O)[C@@]1(C)CO1 [Carfilzomib]	16.7
O=C1C=CC=CC1=C1NC(=C2C=CC=CC2=O)N(c2ccc(C(=O)O)cc2)N1 [Deferasirox] + CC(C)C[C@H](NC(=O)[C@H](CCc1ccccc1)NC(=O)CN1CCOCC1)C(=O)N[C@@H](Cc1ccccc1)C(=O)N[C@@H](CC(C)C)C(=O)[C@@]1(C)CO1 [Carfilzomib]	23.7
Cc1ccc(NC(=O)c2ccc(CN3CCN(C)CC3)cc2)cc1Nc1nc(-c2cccnc2)cs1 [Masitinib (AB1010)] + CC(C)C[C@H](NC(=O)[C@H](CCc1ccccc1)NC(=O)CN1CCOCC1)C(=O)N[C@@H](Cc1ccccc1)C(=O)N[C@@H](CC(C)C)C(=O)[C@@]1(C)CO1 [Carfilzomib]	28.7
CC(C)C[C@H](NC(=O)[C@H](Cc1ccccc1)NC(=O)c1cnccn1)B(O)O [Bortezomib] + CC(C)C[C@H](NC(=O)[C@H](CCc1ccccc1)NC(=O)CN1CCOCC1)C(=O)N[C@@H](Cc1ccccc1)C(=O)N[C@@H](CC(C)C)C(=O)[C@@]1(C)CO1 [Carfilzomib]	5.02

— the supplement of paper PMC6992640
